# Only a selection was taken, and hits are over-represented in it overall.
# Tg IFNy HTS: blocks Toxoplasma gondii growth in the presence of IFN-gamma | Toxoplasma gondii growth in IFN-gamma-treated host cells; hits give low values | activity change, negative = inhibition, % (no concentration beside the values) | 3.8% of 69,000 active | AID 1259416; in the data active means activity change below about -70%, passing the limit was not always enough;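 further: host cells are HeLa cells infected with Toxoplasma gondii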
# Numbers stand for hits; – = inactive; ! = not confirmed by another sample.
SMILES,Tg IFNy HTS
CSc1ccc(C2c3[nH]c4ccccc4c3CCN2C(=O)c2cccc(N(C)C)c2)cc1 (centres undefined),–
O=C(c1cccs1)N1N=C(c2ccc(Cl)cc2)CC1(O)C(F)(F)F (centres undefined),-97.1
Cc1ccc(-c2coc(-c3ccc(NC(=O)C(C)(C)C)cc3)n2)cc1,–
Cc1ccc(NC(=O)c2nc(Nc3ccccc3)c3ccccc3n2)cc1,–
O=C(CCCCCCC(=O)Nc1cccnc1)NO,-84
CN1C2CCN(C(=O)c3ccsc3)CC2C[C@H]1Cn1cncn1 (some centres undefined),–
C[C@H](CO)N1C[C@H](C)[C@@H](CN(C)C(=O)c2ccccc2)Oc2ncc(C#Cc3ccccc3)cc2C1=O,-88.2
O=C1CC2(CCN(C(=O)c3cc(C(F)(F)F)ccc3Cl)CC2)CN1,–
Cc1ccc(F)cc1S(=O)(=O)N1CCC(c2nc(C(=O)N3CCCCC3)c(C)o2)CC1,-77.1
Cc1cccc(C2(O)C(=O)N(Cc3nc(-c4ccccc4)oc3C)c3ccccc32)c1 (centres undefined),–
CCN1C(=O)N(Cc2cccc(OC)c2)C(=O)C12CCN(Cc1cc3ccccc3s1)CC2,-90.1
Cc1nc(-c2ccc(F)cc2)sc1CCNC(=O)c1ccccc1Cl,-72
CC(C)CC(NC(=O)c1cccc(Cl)c1)C(=O)O (centres undefined),–
CC1=C(C(=O)NCCCN2CCCC2)C2(CCN(S(=O)(=O)c3cccs3)CC2)OC1=O,–
COc1ccc(-c2nc(CN3C(=O)C(O)(c4cccc(C)c4)c4ccccc43)c(C)o2)cc1 (centres undefined),–
Cc1cc(C)cc(NC(=O)CN2C(=O)CCc3cc(Br)ccc32)c1,–
c1coc(CN2CCC3(CC2)CNc2ccccc23)c1,–
Cn1cc(N2CC3(CCN(S(C)(=O)=O)C3)CC2=O)cn1 (centres undefined),–
CCCc1nc(NC(C(=O)N(C)C)c2ccccc2)c2cnn(C)c2n1 (centres undefined),–
CNS(=O)(=O)c1ccc(CN2CCN(Cc3cccc(F)c3)CC2)cc1,–
C[C@H](CO)N1C[C@H](C)[C@H](CN(C)C(=O)c2ccccc2)Oc2cc(-c3cccc(C#N)c3)ccc2S1(=O)=O,–
COc1ccc(S(=O)(=O)Nc2ccc3c(c2)C(=O)N([C@@H](C)CO)C[C@@H](C)[C@@H](CN(C)Cc2ccc(C(F)(F)F)cc2)OCCCC[C@H](C)O3)cc1,-120.3
O=C(O)c1cc(=O)cc(C(F)(F)F)o1,–
O=C(NC[C@@H]1CCNC[C@H]1O)c1nc2ccccc2[nH]1,–
O=C(CCC1CCCC1)N1CCc2c([nH]c3ccccc23)C1c1cccnc1 (centres undefined),–
SMILES,Tg IFNy HTS
CN1CCS(=O)(=O)[C@H]2CCN(C(=O)C(C)(C)C)CC[C@@H]21,–
CC(NCCC(c1ccccc1)c1ccccc1)c1ccccc1 (centres undefined),-82!
COc1ccc(CNC(=O)c2nc(Nc3ccccc3)c3ccccc3n2)cc1OC,–
Cc1ccc(C(=O)NCc2ccc3c(c2)OCO3)cc1NC(=O)C1CC1,–
CCOc1ccc(-c2ccccc2NC(=O)C2CC2)cc1,–
CCc1cccc(NC(=O)c2nc(Nc3ccccc3)c3ccccc3n2)c1,-72
Cc1ccc(NC(=O)CN2C(=O)CCc3cc(S(=O)(=O)N4CCC(C)CC4)ccc32)cc1N(C)C,–
COc1cc2c(c(OC)c1OC)-c1c(cc3c(c1OC)OCO3)C[C@H](C)[C@@H](C)C2,–
COCc1nc(N2CCN(c3ncccc3C)CC2)c2cnn(C)c2n1,–
Cn1cc(N2C[C@@H]3CN(C(=O)c4cccs4)C[C@@H]3C2=O)cn1,–
CCCn1cc(CN2CCN(Cc3cccc(Cl)c3)CC2)c(C)n1,–
Cc1ccc(F)cc1CN1CCC2(CC1)CC(NC(=O)C1CC1)C2,–
Cc1ccc(F)cc1S(=O)(=O)N1CCC(c2nc(C(=O)N3CCCC3)c(C)o2)CC1,-82.0
Cc1ccc(-c2coc(-c3ccc(NS(=O)(=O)c4ccc(Cl)cc4)cc3)n2)cc1C,–
CO[C@H]1CCN(S(=O)(=O)c2cn(C)cn2)[C@H]1Cc1cnn(C)c1,–
O=C(Nc1ccc2ccccc2n1)c1ccc(Cl)cc1,–
NC(=O)c1cncc(N2CCCC(CO)(Cc3ccc(F)cc3)C2)n1 (centres undefined),–
CC(C)c1cc(C(=O)N2CC=C(n3c(=O)[nH]c4ccccc43)CC2)n(C)n1,–
COc1ccc(C(=O)N2CCN(CC3CCOC(C)(C)C3)CC2)cc1 (centres undefined),–
Cc1ccc(-c2nc3c(s2)CN(C(=O)NCc2ccccc2)CC3)cc1,–
CN(C)C(=O)N1CCN(c2ccc3ccc(C(=O)CCN4CCOCC4)cn23)CC1,–
Nc1cc(N)nc(SCc2ccccc2)n1,–
COc1cc2cc(CNc3ccc(N4CCN(C)CC4)cc3)c(=O)[nH]c2cc1OC,–
COc1ccc(-c2cc3c(=O)n(Cc4nc(-c5ccccc5)oc4C)ccn3n2)cc1,–
Cc1ccccc1N1CC2(CCN(C(=O)Cc3ccc(F)cc3)C2)CC1=O (centres undefined),–
SMILES,Tg IFNy HTS
CCOc1ccc(C2c3[nH]c4ccccc4c3CCN2C(=O)c2ccc(C)cc2)cc1 (centres undefined),-95
Cc1ccccc1-c1cc(N2CCN(C)CC2)ncc1N(C)C(=O)C(C)(C)c1cc(C(F)(F)F)cc(C(F)(F)F)c1,-72.5
Cc1ccc(-c2cnc(NC(=O)CNS(=O)(=O)N(C)C)n2C)cc1C,–
Cc1ccc(CN2CCc3nc(NC(C)C)nc(C)c3C2)s1,–
C[C@@H]1CCCCO[C@@H](CN(C)Cc2ccncc2)[C@@H](C)CN([C@H](C)CO)C(=O)c2cc(NS(=O)(=O)c3ccc(Cl)cc3)ccc2O1,–
CNC(=O)[C@]12CCC3(CCN(C(=O)c4ccco4)CC3)[C@H]1CN(C(C)=O)C2,–
Clc1ccc(-c2nc3sc4nc5ccccc5nc4n3n2)c(Cl)c1,–
CCN(CC)c1ncc(CN2CCc3sccc3C2C)s1 (centres undefined),–
Cc1ccc(C(=O)CSc2nnc(-c3ccncc3)n2C)cc1,–
O=C(c1cc2cccnc2n(Cc2ccc(Cl)cc2)c1=O)N1CCN(c2ccc(F)cc2)CC1,-97.7
OC1(c2ccc(Cl)c(C(F)(F)F)c2)CCN(CCCC(c2ccc(F)cc2)c2ccc(F)cc2)CC1,-84.9!
Cn1nc(-c2ccccc2)cc1NC(=O)C1CCCCC1,–
CN1c2ccccc2[C@H]2CN(C(=O)CCC(=O)O)CC[C@H]21,–
CCOc1ccc(-c2nc(CN3CCN(C(=O)NC4CCCCC4)CC3)c(C)o2)cc1,–
C[C@@H]1CN([C@H](C)CO)C(=O)c2cccc(NS(C)(=O)=O)c2O[C@@H]1CN(C)Cc1ccc(-c2ccccc2)cc1,–
CC(C)Cc1cc(CNc2nc(-c3cccnc3)nc3c2CNC3)no1,–
O=C(Nc1ccc(Cl)c(Cl)c1Cl)NC1CCSC1 (centres undefined),-74.9
Cc1c(CN2CCCC2c2ccccn2)[nH]c2ccc(F)cc12 (centres undefined),–
Fc1ccccc1Cc1cnc(C2CCCNC2)cn1 (centres undefined),–
CNc1nc(N2CC(c3ccncc3)C2)nc2c1CCC2,–
CC(=O)N1CCC2(C=C(C(=O)NC3CC3)c3ccccc32)CC1,–
Cc1cc(C)c(S(=O)(=O)N2CCC3(CC2)Nc2cc(F)ccc2-n2cccc23)c(C)c1,–
Cc1noc(C)c1S(=O)(=O)NCC(c1cccnc1)c1c[nH]c2ccccc12 (centres undefined),–
COc1ccc2c(c1)NC1(CCN(S(=O)(=O)c3ccc(C)c(C)c3)CC1)c1cccn1-2,–
Cc1ccc2cc(C)c3nn(CCNC(=O)c4[nH]c5c(c4C)C(=O)CCC5)c(=O)n3c2c1,–
Cc1cc(C)n(-c2ncc(C#N)c(N)n2)n1,–
Cc1oc(-c2ccccc2)nc1CN1C(=O)C(O)(c2cccc(F)c2)c2ccccc21 (centres undefined),-105
NCc1ccc(S(=O)(=O)N2CCOCC2)cc1,–
CC(C)(C(N)=O)c1ccc(-c2cc(N)nc3[nH]ccc23)cc1,–
CS(=O)(=O)c1ccc(-c2cc(N)nc3[nH]ccc23)cc1,–

# Bioassay records: PubChem, Broad Institute
